Tau fibril FP: qHTS for Inhibitors of Tau Fibril Formation, Fluorescence Polarization | hit rate 0.39% among 280,000 | K18 P301L tau heparin fibrillization, Alexa594 FP, 6 h | AID 1468, 2008 | Microtubule-associated protein tau (Homo sapiens), P10636 | Potency, µM (highest dose often 57.7 µM), for the others: at the highest dose activity, negative = inhibition, hits mostly inhibitors; note: potency is the fitted concentration of half-maximal effect; nearly all actives have a fitted effect of over 55% in size
Target sequence (P10636 561-689 P618L limits assumed): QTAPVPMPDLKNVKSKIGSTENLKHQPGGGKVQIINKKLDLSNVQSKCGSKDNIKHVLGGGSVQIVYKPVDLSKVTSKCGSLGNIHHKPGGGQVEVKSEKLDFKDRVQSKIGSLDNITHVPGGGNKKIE
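Human tau K18 […] P301L fragment, 15 uM unlabeled plus 0.24 uM Alexa 594-labeled tau (final), with compound and 20 uM heparin in 100 mM sodium acetate pH 7; 6 hr at 37 C, then Alexa 594 FP read.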
Tau fluor counter: Counterscreen qHTS for Inhibitors of Tau Fibril Formation, Fluorescence Polarization; hit rate 0.93% among 280,000; tau K18 P301L Alexa594 fluorescence, heparin fibrillization; AID 1463, 2008; Potency, µM (series often up to 57.7 µM), without a hit: at the top dose activity change, negative = decrease; note: potency is the fitted concentration of half-maximal effect; nearly all actives have a fitted effect of over 55% in size
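Human K18 P301L tau (15 uM unlabeled plus 0.24 uM Alexa 594-labeled, final) in 100 mM sodium acetate pH 7 was mixed with compound and 20 uM heparin and incubated 6 hr at 37 C.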
Coupling enz: qHTS Assay for Inhibitors of Fructose-1,6-bisphosphate Aldolase from Giardia Lamblia: Coupling assay counterscreen; coupling enzyme system counterscreen, AmpLite Red fluorescence; activity change, negative = inhibition, % at 58.2 µM, hits read low; hit rate 0.67% among 290,000; AID 2472, 2010; in the data active = activity change below about -30%
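Fluorescence at 525 nm excitation and 598 nm emission measured inhibition of the coupled detection system without aldolase. Compounds (at 57.5 uM final) were preincubated 10 min at room temperature with coupling enzyme reagent before a 20 min substrate/AmpLite Red step.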
Tau fibril ThT: qHTS for Inhibitors of Tau Fibril Formation, Thioflavin T Binding; Microtubule-associated protein tau (Homo sapiens), P10636; recombinant tau K18 P301L (four-repeat tau fragment), heparin-induced fibrillization, ThT fluorescence; Potency, µM (series often up to 57.4 µM), for the others: at the highest dose activity, negative = inhibition, usual class: inhibitors; hit rate 2.1% among 270,000; AID 1460, 2008; note: potency is the fitted concentration of half-maximal effect; nearly all actives have a fitted effect of over 55% in size
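Recombinant human tau K18 fragment […] carrying P301L, 15 uM unlabeled plus 0.24 uM Alexa 594-labeled, was fibrillized with 20 uM heparin in 100 mM sodium acetate pH 7 for 6 hr at 37 C; 30 uM ThT fluorescence read after 1 hr.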
Sfp inh: qHTS Assay for Inhibitors of Bacillus subtilis Sfp phosphopantetheinyl transferase (PPTase); hit rate 3.5% among 310,000; Biochemical Sfp PPTase activity, qHTS; Potency, µM, for inactives: largest response in the series, negative = inhibition, hits mostly inhibitors; 4'-phosphopantetheinyl transferase ffp (Bacillus subtilis), Q9F4F7;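 note: the enzyme is Sfp with the accession as filed and its product quenches rhodamine fluorescence; potency is the fitted concentration of half-maximal effect; 0% = enzyme reaction without inhibitor and -100% = no enzyme wells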
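Step 1, compound plus 15 nM Sfp-PPTase, 15 min, room temperature. Step 2, add rhodamine-CoA (5 uM) and BHQ-2-YbbR (12.5 uM). Step 3, read 525/598 nm fluorescence at 0 and 30 min.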
An asterisk follows results filed as active; ? = inconclusive; . = not tested or not shown; [ ] = another dose, or the depositor's remark. Shown are actives, neighbours in structure and some others; about 5.2% of the full set was active somewhere. Unless noted, calls come from the whole dose curve; as a rule, active = well fitted curve in the direction sought with a large enough effect; inconclusive = small, poorly fitted or top-dose-only effect, or another doubt; inactive = no such curve, though single readings can be large; an effect the other way counts as inactive or inconclusive. Unless noted, % is set by controls: 0 for no effect and ±100 for the full control effect.

SMILES	Tau fibril FP	Tau fluor counter	Coupling enz	Tau fibril ThT	Sfp inh
COc1cccc(/C=C2\SC(=S)N(CCCC(=O)Nc3ccc(C(=O)O)cc3)C2=O)c1	.	.	.	.	-11%
O=C(CC1Sc2ccc(C(F)(F)F)cc2NC1=O)Nc1ccc(Cl)c(C(F)(F)F)c1 (stereo not drawn)	11µM*	?	.	-5%	.
CCOc1ccc(/C=C/c2nc(C#N)c(Nc3ccc(OCC)cc3)o2)cc1	11%	-14%	.	-22%	.
COC(=O)Cc1sc(-c2ccccn2)nc1-c1ccccc1	-5%	-5%	0	-8%	22µM*
Cc1cc(C(=O)Nc2nnc(C(F)(F)F)s2)cs1	-1%	-15%	-35*	.	14%
CCN(CC)S(=O)(=O)c1ccc2c(c1)N(CC(=O)Nc1c(C)cccc1C)C(=O)CO2	5%	15%	.	11%	.
COc1ccc(N)cc1-n1c(C)ccc1C	?	?	-27	3.2µM*	-6%
O=C(CNC1CCCCCC1)Nc1ccc(N2CCCC2)cc1	4%	-9%	-2	-14%	-2%
O=C(O)CCN1C(=O)/C(=C/c2ccc(-c3nc4ccccc4s3)o2)SC1=S	-5%	-25%	-2	1.3µM*	-21%
COc1cccc(N2CC(C(=O)Nc3nnc(SCC(=O)NCc4ccco4)s3)CC2=O)c1 (stereo not drawn)	.	.	0	.	50µM*
CCOc1ccc(/C=C/[N+](=O)[O-])c2ccccc12	?	2%	-7	?	8.9µM*
CCOC(=O)Cc1ccc(NC(=O)N(Cc2ccc(OC)cc2)C2CCN(C(C)=O)CC2)cc1	-4%	-5%	.	-1%	.
O=C(c1noc2c1CCCCC2)N1CCN(c2cccc(C(F)(F)F)c2)CC1	?	-11%	.	-11%	.
Fc1ccc2nc(Nc3nc4cc5c(cc4s3)OCO5)sc2c1	?	3.5µM*[quencher]	-5	?	-6%
COc1ccc(OC)c(NC2=C(c3ccccc3)C(=O)c3ccccc32)c1	8%	?	.	14µM*	.
NS(=O)(=O)c1ccc(NC(=S)NC2CC2)cc1	3%	15%	2	4%	10µM*
CC(C)CN1C(=O)/C(=C/c2cccs2)NC1=S	11%	?	1	?	11%
O=C(CSc1nnc2c(n1)[nH]c1ccccc12)Nc1ccc(N2CCOCC2)cc1	-5%	?	-4	?	7.9µM*
COc1ccc(C)cc1N(C)C(=O)c1sc2nc3n(c(=O)c2c1C)CCCCC3	-10%	-20%	.	-7%	.
Cc1ccc(Nc2c(-c3ccc(C)s3)nc3ncccn23)cc1	3%	-28%	.	-15%	.
O=C(O)c1cc(-c2ccco2)nn1-c1cccc(Cl)c1	-9%	-3%	2	-2%	20µM*
CCOC(=O)CN1CCC(c2cc(-c3ccc(Cl)cc3)n[nH]2)CC1	.	.	-3	.	-4%
CCCC(=O)N1CCN(c2ccc(NC(=S)NC(=O)c3cccc(C)c3)cc2)CC1	-4%	?	0	8.9µM*	-16%
O=C(O)/C=C\C(=O)Nc1ccc(N2CCN(c3ccc(Cl)cc3)CC2)cc1	?	?	-2	3.5µM*	-15%
Cc1cc(C)c2c(=O)n(CC(=O)Nc3ccc(Br)c(C)c3)sc2n1	?	?	5	?	3.2µM*
SMILES	Tau fibril FP	Tau fluor counter	Coupling enz	Tau fibril ThT	Sfp inh
ON/C=N/C(=S)Nc1ncc(C(F)(F)F)cc1Cl	0%	4%	-3	2%	-2%
CC1(C)CC(=O)C2=C(C1)OC(N)=C([N+](=O)[O-])C2c1ccc(F)cc1 (stereo not drawn)	2%	-10%	1	-9%	16%
COc1ccc(NC(=O)CSc2nc3c(cc2C#N)CN(C)CC3)cc1	-2%	-21%	-13	?	10%
COc1cccc(CNC(=O)C2CCCN(S(=O)(=O)c3cn(C)cn3)C2)c1 (stereo not drawn)	0%	6%	.	12%	.
CCOC(=O)c1cc(C)n(CC2CCC(C(=O)Nc3ccc(C(C)=O)cc3)CC2)c1C (stereo not drawn)	-1%	-23%	.	14%	.
COc1ccc(N2CCN(C(=O)CCc3c(C)nc4c(-c5ccccc5)c(C)nn4c3C)CC2)cc1	-8%	?	.	?	.
COc1ccc(CN=C2NN=C(c3ccccc3)CS2)cc1	-2%	-23%	-2	?	45µM*
CCN(/C=N/c1sc2c(c1C#N)CCCCC2)CC	?	-22%	2	?	-10%
O=C(NCCCc1ccccc1)c1nn(-c2ccccc2F)nc1CO	7%	-12%	.	-7%	.
Cc1ccc(CNC(=O)c2ccc3c(c2)N(Cc2cccc(Cl)c2)C(=O)CS3)cc1	-10%	-20%	.	2%	.
COc1ccccc1NCC(=O)N/N=C/c1c(O)ccc2ccccc12	.	.	-4	.	18%
N#Cc1cnc(NN)nc1	-11%	-3%	-4	-20%	6.3µM*
O=[N+]([O-])c1ccc(/C=N/NC(=S)Nc2ccc(Cl)cc2Cl)s1	6%	?	-11	?	56µM*
COc1ccc(C(=O)/C=C/Nc2ccc([N+](=O)[O-])cc2C)c(OC)c1	?	-28%	1	?	4%
Cc1ccc(S(=O)(=O)ON2C(=O)c3cccc4cccc(c34)C2=O)cc1	-20%	-20%	0	-5%	-6%
Cc1ccc2onc(CC(=O)Nc3ccc(C(C)C)cc3)c2c1	-3%	-2%	.	-2%	.
C(=C\c1ccccc1)/CSc1nnc(-c2ccccn2)n1Cc1ccco1	-6%	-5%	-1	-17%	32µM*
CC(C)(C)c1ccc(C(=O)N2CC(=O)Nc3ccc(F)cc3C2c2ccc(F)cc2)cc1 (stereo not drawn)	-4%	-19%	.	-19%	.
Cn1c(=O)[nH]c2cc(-c3noc(-c4ccc(F)cc4)n3)ccc21	-2%	-1%	.	-16%	.
